# Assay results reported in PubChem BioAssay (NCATS).
# Results filed as inconclusive are left out. A number with no mark means an inactive call. The source made the active and inactive calls. Calls follow the shape of the dose curve; as a rule, active = well fitted inhibition curve with a large enough effect; inconclusive = small, poorly fitted or top-dose-only effect; inactive = flat fitted curve, though single readings scatter.
# Target: Calcium and integrin-binding protein 1 (Homo sapiens) (UniProt Q99828)
# Sequence (Q99828 whole entry, looked up): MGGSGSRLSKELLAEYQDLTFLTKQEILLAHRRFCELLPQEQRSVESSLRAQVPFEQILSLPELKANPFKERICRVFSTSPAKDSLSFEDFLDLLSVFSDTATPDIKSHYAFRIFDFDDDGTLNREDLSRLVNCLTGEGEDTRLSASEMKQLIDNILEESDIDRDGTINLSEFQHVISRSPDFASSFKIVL
# Assay: Primary qHTS for Identification of Calcium Integrin Binding Protein 1 (CIB1) Competitor (AID 1508620);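 also: GST tagged CIB1 binding a fluorescein labelled alphaIIb integrin peptide tracer; top concentration of the series differs between compounds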
# Details: CIB1-GST / FITC-alphaIIb peptide fluorescence polarization; series mostly up to 114 µM; activity change, negative = inhibition: at the top concentration
# Summary of the method: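 CIB1-GST (1 uM final) and compound incubated 15 min at room temperature before adding FITC-alphaIIb peptide tracer (100 nM final). Competition for binding read by fluorescence polarization (ex 480, em 540) after another 15 min at room temperature.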
# % is scaled to controls: 0 for no effect and ±100 for the full control effect.
Compound,"activity change, negative = inhibition",Potency
CC(C)c1ccccc1-c1ncc(F)c(NCC2CCN(c3cnccn3)C2)n1 (stereo not given),-0.61%,
COc1cccc(OC)c1C1=Nn2c(nnc2-c2ccccc2O)SC1,-3.31%,
O=S(=O)(c1ccc2c(c1)OCCCO2)N1CCN(S(=O)(=O)c2c(F)cccc2F)CC1,4.46%,
Nc1cccc(OCCn2c(CCNC(=O)C3CCCCC3)nc3ccccc32)c1,-5.11%,
Cc1ccc(Cn2ncc3c4sc(C)cc4n(C)c3c2=O)c(C)c1,6.58%,
CC(C)Cc1ccc(-c2ccc(=O)n(CC(=O)NCCc3ccccc3)n2)cc1,-0.389%,
N#Cc1c(-c2csc(-c3no[n+]([O-])c3C#N)c2)no[n+]1[O-],-9.11%,
O=S(=O)(c1ccc2c(c1)OCCO2)N1CCN(S(=O)(=O)c2ccc3c(c2)OCCO3)CC1,,inactive
N#Cc1ccc(-c2nc(NCc3ccc(-c4ccnc(C(F)(F)F)c4)cc3)c3ccccc3n2)cc1,13.5%,
CCc1cccc(CC)c1OCc1cc(C2Nc3ccccc3C(=O)N2Cc2ccco2)ccc1OC (stereo not given),1.8%,
N#Cc1nc(Nc2cc(F)cc(F)c2)c2ncn(CCO)c2n1,4.55%,
Cc1ccc(OCCn2c(CCNC(=O)c3ccc4cc[nH]c4c3)nc3ccccc32)cc1,4.86%,
Cc1cccc(-n2cnc3cc(C(=O)NC4CCCCC4)ccc32)c1,-5.83%,
COc1ccc(-c2nnc(NC(=O)Nc3ccc4ccccc4c3)s2)cc1OC,8.68%,
O=C(CNC(=O)c1ccccc1)N[C@H](C(=O)Nc1cc(C(F)(F)F)ccc1Cl)c1ccccc1,,inactive
CCCCC(OC(=O)CNC(=O)c1ccccc1)C(=O)Nc1cc(C(F)(F)F)ccc1Cl (stereo not given),3.67%,
COc1ccc(C=O)cc1COc1ccc(NC(C)=O)cc1,6.52%,
Cc1ccc(NS(=O)(=O)c2cc3c(cc2N2CCC2)NC(=O)CC3)cc1C,2.81%,
Cc1ccccc1C(=O)N1CCc2cc(-c3nc(NC(=O)Cc4ccccc4)sc3C)ccc21,1.5%,
COc1cc(O)c(C(CC(=O)N2CCCC(c3nc4ccccc4o3)C2)c2ccc3c(c2)OCO3)c(OC)c1 (stereo not given),-7.29% [at 228 µM],

Compound,"activity change, negative = inhibition",Potency
COc1cc(Cn2ncc3c4sc(C)cc4n(C)c3c2=O)cc(OC)c1,5.15%,
COc1ccc(-n2c(C)c(C(C)=O)c3ccccc32)cc1,,inactive
Nc1cccc(CNc2ccc(S(=O)(=O)Nc3nccs3)cc2)c1O,-17.1% [at 30.2 µM],
Cc1ccc(CNc2ncnc3ccc(-c4ccc5c(c4)OCO5)cc23)s1,4.51%,
Cc1ccc(C)c(SC2=NS(=O)(=O)c3ccccc32)c1,-1.12%,
O=C(Nc1cccc(-c2nn3c(=O)cc(N4CCNCC4)nc3s2)c1)C1CCNCC1,-1.07%,
Cc1cc(NS(=O)(=O)c2ccc(NC(=O)Cc3ccc(Cl)cc3)cc2)no1,-8.01%,
NC(=O)C[C@H](N)C(=O)Nc1ccc(Cl)cc1C(=O)c1ccc[nH]1,-4.86%,
COc1ccc(NS(=O)(=O)c2ccccc2)cc1NS(=O)(=O)c1ccccc1,-1.24%,
c1nc(NCC2CCCOC2)c2cc(-c3ccc4c(c3)OCO4)ccc2n1 (stereo not given),-13.3%,
O=C(NCCc1nc2ccccc2n1CCOc1cccc([N+](=O)[O-])c1)C1CCCCC1,2.05%,
Cc1ccsc1CN(C)c1ncnc2ccc(-c3ccc4c(c3)OCO4)cc12,-2.72%,
Cc1cc(C)nc(NC(=S)N2CCN(c3nsc4ccccc34)CC2)c1,-11.9%,
CCOC(=O)c1ccc(-c2ccc3ncnc(NCCc4cnc[nH]4)c3c2)o1,5.47%,
COc1ccc(C2NC(=O)c3ccccc3N2)cc1COc1ccc(NC(C)=O)cc1 (stereo not given),2.32%,
N#Cc1nc(Nc2cc(F)cc(F)c2)nc(NC2CCCC2)n1,-0.12%,
O=C(Nc1ccc(-c2ccccc2)nc1)c1cccs1,2.18%,
COc1ccc(O)c(CNc2ccc(S(=O)(=O)Nc3nccs3)cc2)c1,-5.14%,
O=S(=O)(c1ccc(O)c2ncccc12)N1CCCCC1,-16%,
O=C(Nc1ccc(F)nc1)Nc1nnc(-c2ccncc2)s1,-0.195%,
